Measured values reported in PubChem BioAssay.

Tested on: not listed separately
Experiment: small-molecule binders of probe aInhba, primary screen, biochemical, small-molecule microarray, 635/667 nm fluorescence (AID 1148);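 note: score merges 667nm spot fluorescence with signal-to-noise for antibody binding to printed compounds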
Details: higher = more signal

| SMILES | composite z-score |
| --- | --- |
| C=CCC(OC(C)=O)[C@@H]1[C@@H](N(Cc2ccc(-c3cccc(C(F)(F)F)c3)o2)C(=O)c2ccc(-c3ccccc3)cc2)c2cc(OCCCO)ccc2N1C(=O)c1ccc2ccccc2c1 (stereo partly specified) | -0.0279 |
| Cc1ccc(S[C@]2(C(=O)NCCCN(C)C)CC(=O)N(Cc3ccccc3C(F)(F)F)[C@@H]2c2ccc(CO)cc2I)cc1 | 0.189 |
| CN(C)CCCC[C@@H]1NC(=O)[C@H]2C[C@@H](C(=O)O)[C@@H](c3ccc(O)cc3)N2C1=O | 1.98 |
| COCCOC(=O)N1C(=O)[C@@]2(c3cc(C#CCCO)ccc31)[C@H](c1ccc(OCCO)cc1)N1[C@H](c3ccccc3)[C@H](c3ccccc3)OC(=O)[C@H]1[C@@H]2C(=O)N1CCCCCCC1 | 1.48 |
| CCN(CC)c1ccc(N2CC=CC34O[C@@H]5C=CCCOC(=O)C5[C@H]3C(=O)N(C(C)CO)[C@@H]4C2=O)cc1 (stereo partly specified) | 0.166 |
| CC(C)=CCCC(C)=CC(O)C1C=CC2C(=O)NC(=O)C2N1Nc1ccc(Cl)cc1Cl (stereo unspecified) | -0.0035 |
| COC(=O)[C@@]1(Cc2ccc(F)cc2)[C@H]2c3cc(C(=O)N(C)C)n(CCc4ccc(O)c(O)c4)c3C[C@H]2CN1C(=O)c1ccccc1 | 0.528 |
| N#Cc1ccc(-c2cccc(=O)o2)cc1 | 0.085 |
| COC(=O)[C@@]1(Cc2ccccc2)[C@H]2c3cc(C(=O)N(C)C)n(CCO)c3C[C@H]2CN1C(=O)c1ccccc1 | 0.329 |
| C=CCOC(=O)[C@H]1[C@@H]2C(=O)O[C@@H](c3ccccc3)[C@@H](c3ccccc3)N2[C@@H](c2ccc(OCCOC(=O)[C@@H]3C[C@@H]4C(=O)N[C@@H](CCCC[N+](C)(C)C)C(=O)N4[C@@H]3c3ccc(O)cc3)cc2)[C@]12C(=O)Nc1ccc(I)cc12 | 0.632 |

Target: Torsin-1A (Homo sapiens) (UniProt O14656)
Sequence (O14656 whole entry, looked up): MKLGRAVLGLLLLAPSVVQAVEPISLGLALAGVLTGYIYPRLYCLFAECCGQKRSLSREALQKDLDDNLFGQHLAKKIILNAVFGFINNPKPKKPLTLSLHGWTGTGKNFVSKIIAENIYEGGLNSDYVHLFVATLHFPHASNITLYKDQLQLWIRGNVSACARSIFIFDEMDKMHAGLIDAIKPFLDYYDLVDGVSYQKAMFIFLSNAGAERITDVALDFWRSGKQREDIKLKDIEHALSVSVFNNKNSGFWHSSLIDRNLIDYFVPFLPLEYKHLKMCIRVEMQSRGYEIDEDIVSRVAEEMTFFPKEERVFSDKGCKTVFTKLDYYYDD
Experiment: torsin A binders from cell lysate, primary screen, small-molecule microarray, wild-type, 635/667 nm (AID 1149)
Details: COS7 hTOR1A-WT lysate, 635 nm fluorescence, higher = more signal

| SMILES | composite z-score |
| --- | --- |
| CCOC(=O)C[C@H]1[C@H](OC(=O)Cc2ccc3c(c2)OCO3)[C@@H](NC(=O)Cc2ccc(OC)cc2)c2cc(OCCCO)ccc2N1C(=O)Cc1ccc(OC)cc1 | 0.142 |
| COC(=O)[C@@]1(Cc2ccccc2)[C@H]2c3cc(C(=O)N4CCCC4)n(Cc4ccc(OC)c(OC)c4)c3C[C@H]2CN1C(=O)c1ccccc1 | 0.279 |
| [N-]=[N+]=Nc1ccccc1C[C@]1(C(=O)N2CCOCC2)N=C(c2ccc(OCCCO)cc2)O[C@H]1c1ccccc1N=[N+]=[N-] | 1.32 |
| CC(C)(C)N1CC=CC23O[C@@H]4/C=C\CCCOC(=O)C4[C@H]2C(=O)N(CCCO)[C@@H]3C1=O (stereo partly specified) | 0.585 |
| COc1ccc(CCNC(=O)[C@@H]2c3ccccc3C(=O)N(Cc3ccccc3OC)[C@H]2c2ccc(CO)cc2)cc1 | 0.824 |
| NC(=O)NCC#Cc1ccc2c(c1)[C@]1(C(=O)N2)[C@H](c2ccc(OCCO)cc2)N2[C@H](c3ccccc3)[C@H](c3ccccc3)OC(=O)[C@H]2[C@@H]1C(=O)O | -0.101 |
| COc1ccc(C(=O)Nc2ccc3c(c2)[C@@]2(O[C@H](CCO)[C@@H]([Si](C)(C)c4ccc(OC)cc4)[C@@H]2C)C(=O)N3Cc2ccccc2)cc1 | -0.193 |
| COC(=O)C1=CC(CCCO)=CC(c2cccs2)N(Cc2cc3c(cc2Br)OCO3)C=C1C(=O)OC (stereo unspecified) | 0.565 |
| O=C1O[C@H](c2ccccc2)[C@H](c2ccccc2)N2[C@H]1[C@@H](C(=O)O)[C@]1(C(=O)Nc3ccc(C#CCCO)cc31)[C@H]2c1ccc(OCCO)cc1 | 0.865 |
| CCOC(=O)C[C@H]1[C@H](OC(=O)Cc2ccc3c(c2)OCO3)[C@@H](NC(=O)c2ccc3ccccc3n2)c2cc(OCCCO)ccc2N1C(=O)Cc1ccc(OC)cc1 | 0.509 |
| O=C(NC1CC1)[C@@H]1c2ccccc2C(=O)N(Cc2cc(C(F)(F)F)cc(C(F)(F)F)c2)[C@H]1c1ccc(CO)cc1 | -0.73 |
| C=C(/C(=C/C[C@@H](OC(C)=O)c1cccc(OCCO)c1)c1cnc2ccccc2c1)C(C)C | 1.83 |
| O=C1C2C=CC(C(O)c3cccs3)N(Nc3ccc([N+](=O)[O-])cc3)C2C(=O)N1c1ccccc1 (stereo unspecified) | -0.236 |
| C[N+](C)(C)CCCC[C@@H]1NC(=O)[C@H]2C[C@@H](C(=O)NCCCCCNC(=O)CS)[C@@H](c3cccc(OCCO)c3)N2C1=O | 0.116 |
| COCCOC(=O)N1C(=O)[C@@]2(c3cc(C#CCC(C(=O)OC)C(=O)OC)ccc31)[C@H](c1ccc(O)cc1)N1[C@H](c3ccccc3)[C@H](c3ccccc3)OC(=O)[C@H]1[C@@H]2C(=O)Nc1nc2ccccc2s1 | 0.533 |
| COC(=O)[C@@]1(Cc2ccc(OC)cc2)[C@H]2c3cc(C(=O)N4CCCC4)n(Cc4c(CO)[nH]cc(C)c4=O)c3C[C@H]2CN1C(=O)c1ccccc1 | 0.272 |
